Drawing on ChEMBL document CHEMBL1157539, “Thousands of chemical starting points for antimalarial lead identification” (Nature, 2010), this text covers Inhibition for 30 molecules.

Format in all cases: functional
In test [1] the test system is Plasmodium falciparum. The test is described as follows: GSK_TCMDC: Inhibition of Plasmodium falciparum 3D7 in whole red blood cells, using parasite LDH activity as an index of growth. Test compounds present at 2uM.
For test [2], the system named is Plasmodium falciparum. The test can be described thus: GSK_TCMDC: Inhibition of Plasmodium falciparum Dd2 in whole red blood cells, using parasite LDH activity as an index of growth. Test compounds present at 2uM.
Test [3] deals with HepG2. The test is described as follows: GSK_TCMDC: Percent inhibition of human HepG2 cell line. Test compounds present at 10uM.

A word on the Inhibition: it is the percentage by which the read-out fell short of the control. The low end stands for little suppression, the high end for strong suppression. Consider `CCNc1cc(C(=O)N[C@@H](Cc2ccccc2)[C@H](O)CNC(CC)c2cccc(Cl)c2)cc(N2CCCCS2(=O)=O)c1.Cl` (stereo not given in full), for which the Inhibition in test [1] is 100%; in test [2], 98%; in test [3], 12%.
With `COCC(C)n1c(SC(C)C(=O)Nc2cc([N+](=O)[O-])ccc2Cl)nc2ccccc2c1=O` (stereo not given), the Inhibition in test [1] is recorded as 95%; in test [2], 94%; in test [3], 0%.
Regarding `CC(=O)Nc1ncc(C(=O)Nc2cccc(-c3cccc(-c4nc5cc(C(F)(F)F)ccc5[nH]4)c3)c2)s1`, the Inhibition in test [1] worked out at 100%; in test [2], 99%; in test [3], 76%.
The like results for `COc1ccc(Nc2nc(NCc3cccc(NS(C)(=O)=O)c3)cc(-c3ccc(OC)cc3)n2)cc1` were, in that order, 84%, 5% and 0%.
For `O=C(NCCN1CCOCC1)c1csc(C2CCCN(C(=O)c3ccc(O)c(-c4cc(Cl)cc(Cl)c4)c3)C2)n1` (stereo not given), the results for the Inhibition in test [1], in test [2] and in test [3] were 97%, 50% and 12%, respectively.
The like results for `N#Cc1ccc(CNCCCCCCCNCc2ccc(-c3ccccc3)cc2)cc1` were, in that order, 87%, 10% and 19%.
On the same counts, the results for `Cc1ccc(C2CCN(CCCCNC(=O)c3ccc(NC(=O)c4ccc(Cl)cc4)cc3)CC2)c(C)c1.Cl` are 96%, 10% and 23%.
On the same counts, the results for `CC(C)(C)c1ccc(CN2CCC(NC(=O)c3cc(-c4cccc(C(F)(F)F)c4)cs3)C2)cc1.O=C(O)C(F)(F)F` (stereo not given) are 98%, 85% and 24%.
In the case of `COc1ccc2nccc([C@@H](O)CN3CCC(NC(=O)C(c4cc5ccccc5o4)N4CCC(Cc5ccccc5)CC4)CC3)c2c1` (stereo not given in full), the results for the Inhibition in test [1], in test [2] and in test [3] were 100%, 82% and 11%, respectively.
The like results for `CCNc1cc(C(=O)N[C@@H](Cc2ccccc2)[C@H](O)CNC2CCCC2)cc(N2CCCC2=O)c1` were, in that order, 98%, 98% and 8%.
Consider `C#CCCC(=O)Nc1cccc(-c2cccc(-c3nc4cccc(C)c4[nH]3)c2)c1`, for which the Inhibition in test [1] came out at 97%; in test [2], 29%; in test [3] it was 30%.
Take `Cc1nnc2c(NC(=O)NC(C)C)cc3cc(-c4ccc(CN5CCCCC5)cc4)ccc3n12`: the Inhibition in test [1] was determined as 87%; in test [2] it was 8%; in test [3], 70%.
Take `CC(C)Cn1c(Sc2ccc(C#N)c([N+](=O)[O-])c2)nnc1-c1ccc(N(C)C)cc1`: the Inhibition came to 98% in test [1], 98% in test [2] and 4% in test [3].
On to `Cc1c(Oc2ccc(-n3ccnc3)cc2)ncnc1N1CCC2(CC1)CNCc1ccccc12.O=C(O)C(F)(F)F`, for which the Inhibition in test [1] worked out at 95%; in test [2] it was 58%; in test [3], 26%.
With `CCOC(=O)CNC(=O)N1CCN(C(=O)NCC(=O)OCC)CC1`, the Inhibition in test [1] is 93%; in test [2], 0%; in test [3] it was 0%.
As to `Cc1cc(NCCc2ccccc2)nc(NC(=N)Nc2cccc(Cl)c2)n1`, the Inhibition came to 100% in test [1], 100% in test [2] and 24% in test [3].
As for `Br.CCOC(=O)c1cc(Cl)ccc1OCCCON1C(=N)N=C(N)NC1(C)C`, the Inhibition was 94% in test [1], 95% in test [2] and 69% in test [3].
With `COc1ccc(CNc2nc(Nc3cccc(C#N)c3)nc(Nc3cccc(C#N)c3)n2)cc1Cl`, the Inhibition in test [1] was determined as 100%; in test [2] it was 83%; in test [3] it was 0%.
As for `Cc1cccc(OC(C)C(=O)Nc2cc(C(F)(F)F)ccc2N2CCOCC2)c1` (stereo not given), the Inhibition is listed as 100% in test [1], 98% in test [2] and 2% in test [3].
The like results for `Cc1c(Cc2ccccc2Cl)cnc2nc(N)nc(N)c12.Cl` were, in that order, 91%, 96% and 67%.
Take `Cc1cc(F)ccc1Nc1nc(N(C)c2ccccc2)c2cc(OCCCN(C)C)ccc2n1`: the figures for the Inhibition in test [1], in test [2] and in test [3] were 100%, 49% and 31%, respectively.
On the same counts, the results for `COc1ccc(CNCc2ccccc2)cc1-c1ccc(S(=O)(=O)NCCN2CCCC2)cc1.O=C(O)C(F)(F)F` are 96%, 39% and 38%.
For the molecule `COc1cc2nc(N3CCC(CNC(=O)c4cccc5cccnc45)CC3)nc(N)c2cc1OC`, the values for the Inhibition in test [1], in test [2] and in test [3] were 99%, 33% and 34%, respectively.
With `CC(C)(C)c1cc(CN2CCN(Cc3ccccc3)CC2)cc(C(C)(C)C)c1O`, the Inhibition in test [1] is reported as 97%; in test [2], 0%; in test [3], 9%.
Take `Cc1cc(-c2ccc(Cl)cc2)c2c(N)c(C(=O)Nc3ccc(F)cc3)sc2n1`: the Inhibition in test [1] is reported as 97%; in test [2] it was 87%; in test [3] it was 12%.
The like results for `Cl.c1ccc(C(c2cccs2)N2CCN(Cc3ccc(OCCCN4CCCCC4)cc3)CC2)cc1` (stereo not given) were, in that order, 91%, 14% and 41%.
Consider `CC(C)(C)c1nn(-c2ccc(Cl)cc2)c2[nH]c(=O)c(CNCc3cccs3)cc12`, for which the figures for the Inhibition in test [1], in test [2] and in test [3] were 100%, 77% and 5%, respectively.
On the same counts, the results for `Cc1cccc(-c2cccc(CNc3nc(NCCc4ccc(O)cc4)nc(N4CCNCC4)n3)c2)c1.O=C(O)C(F)(F)F` are 84%, 0% and 50%.
On the same counts, the results for `Cc1ccc2c(O)c([N+](=O)[O-])c(O)nc2c1` are 98%, 0% and 3%.
Consider `Cc1ccccc1C1CCN(c2ccc(C(=O)NC3CC3)cn2)CC1.O=C(O)C(F)(F)F`, for which the Inhibition is given as 95% in test [1], 95% in test [2] and 17% in test [3].
